Compound activity deposited in PubChem by National Center for Advancing Translational Sciences (NCATS).
This is a sample that favours compounds with a hit; in the whole collection about 7.1% have one here.
ELG1 genotox: inducers of genotoxicity in HEK293T ELG1-luciferase cells. HEK293T ELG1-luciferase reporter, luminescence, 16 h. Potency, µM (top dose mostly 46 µM), for inactives: top-dose activity change, positive = activation, actives largely listed as activators. AID 504466. hit rate 1.3% among 330,000; further: % of control where 0% means no effect; nearly all actives have a fitted effect of over 60% in size
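HEK293T cells expressing luciferase-tagged ELG1 were treated with compound or DMSO for 16 hr at 37°C. Luciferase activity was then read after 30 min with ONE-Glo at room temperature; rising signal flags genetic stress.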
ELG1 repair inh: inhibitors of ELG1-dependent DNA repair in HEK293T cells. AID 504467. Potency, µM (doses to about 46.1 µM), for the others: top-dose activity change, negative = inhibition, actives largely listed as inhibitors. HEK293T ELG1-luciferase reporter, luminescence, 16 h; DNA damage induced by 5-fluorouridine. hit rate 2.3% among 330,000; further: on the % scale 0 is the no-effect control and ±100 the full control effect; nearly all actives have a fitted effect of over 55% in size
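DMSO vehicle served as the neutral condition. Each well held 2,000 cells given 5-fluorouridine plus compound; after 16 hr at 37 °C/5% CO2, ONE-Glo was added and luciferase measured 30 min later.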
SW480 rereplic: inducers of DNA re-replication in SW480 colon cancer cells; SW480 DNA re-replication, Hoechst DNA content imaging, 48 h; Potency, µM (series often up to 46.1 µM), without a hit: at the highest dose re-replication activation, usual class: activators; hit rate 1.8% among 340,000; further: % of control where 0% means no effect; nearly all actives have a fitted effect of over 55% in size
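Quantitative HTS format with DMSO vehicle controls; 48 hr drug incubation at 37 C, then 40 min Hoechst staining and scanning imager measurement at 405 nm excitation.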
AT treatment: potential ataxia-telangiectasia treatments restoring KAP-1 phosphorylation | F2112 A-T fibroblasts, KAP-1 phosphorylation AlphaLISA; neocarzinostatin DNA damage 30 min before lysis | Potency, µM (series often up to 57.5 µM), for the others: top-dose activation, usual class: activators | hit rate 0.19% among 320,000; further: % of control where 0% means no effect; nearly all actives have a fitted effect of over 45% in size
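ATM-like activity read as KAP-1 phosphorylation via AlphaLISA donor/acceptor antibody pairs after lysis and 6 hr at 25C. Cells were ATM-null patient fibroblasts (F2112, hTERT), dosed 60 min, then exposed to the DSB inducer NCS for 30 min.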
p53 reactivator: re-activators of mutant p53; H1299 p53-A138V BP100-luciferase reporter, luminescence, 24 h; AID 504706; hit rate 0.063% among 320,000; Potency, µM (series often up to 92.2 µM), without a hit: at the top dose activity change, positive = activation, actives largely listed as activators; further: % of control where 0% means no effect; nearly all actives have a fitted effect of over 45% in size
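H1299 (p53-null), stable ts p53-A138V + BP100-Luc; 1000 cells/well, Opti-MEM/10% FBS; cpd 4 pt, 1:5; 24 h, 37 deg C, 5% CO2; detection reagent 10 min RT; luminescence.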
MCF10A rerep: induces DNA re-replication in MCF 10a normal breast cells. MCF 10A DNA re-replication, Hoechst nuclear intensity, 48 h. Potency, µM (titrated, usually from 46.1 µM), without a hit: at the highest dose activity, positive = re-replication, most hits filed as activators. hit rate 2.9% among 350,000. AID 624296; further: % of control where 0% means no effect; nearly all actives have a fitted effect of over 50% in size
The depositor's hits bear a star; u = inconclusive; x = no result shown. The call rests on the fitted dose curve; in most records, active means well fitted curve in the direction sought with a large enough effect; inconclusive means small, poorly fitted or top-dose-only effect, or another doubt; inactive means no such curve, though single readings can be large; an effect the other way counts as inactive or inconclusive. Potency means the concentration at half of the fitted maximal effect.

SMILES | ELG1 genotox | ELG1 repair inh | SW480 rereplic | AT treatment | p53 reactivator | MCF10A rerep
COc1ccc(C=C(c2nc3ccccc3s2)c2nc3ccccc3s2)cc1O | u | -22% | u | 28µM* | u | 13µM*
O=c1[nH]c(=O)n(Cc2ccco2)c2c1C(C(F)(F)F)(C(F)(F)F)N=C(CCC1CCCCC1)N2 | 0% | u | 3% | -1% | 3% | 2%
OCCNc1nc(NCCC2=CCCCC2)nc(N2CCOCC2)n1 | -3% | u | -1% | 0% | -4% | -3%
CCCCCCCC1c2c(c(C)c(C)oc2=O)Oc2c(C)c(C)oc(=O)c21 | -4% | -11% | -8% | 1% | 5% | 3%
O=C(Nc1ccccc1N1CCOCC1)c1cccc(Oc2ccccc2)c1 | -11% | -10% | -1% | 13% | 12% | 2%
Cc1cc(CNC(=O)c2ccc3oc(C(C)C)nc3c2)nn1C | -1% | 25% | -8% | 0% | 4% | -1%
CCN(CC)S(=O)(=O)c1cccc(-c2nnc(SCC(=O)c3cc(C)n(C4CC4)c3C)o2)c1 | -7% | u | -6% | -5% | 0% | u
Cc1cccc(N(CC(=O)NCC2CCCO2)C(=O)CCC(=O)Nc2nccs2)c1 (configuration not stated) | 0% | 3% | -13% | 0% | 3% | -2%
Cc1cccc(NC(=O)CSc2cc(C)c(C#N)c3nc4ccccc4n23)c1 | 9% | u | 2.9µM* | -1% | 2% | 5%
CCN1CCN(Cc2ccc(NC(=O)Nc3ccccc3Cl)cc2)CC1 | 18µM* | u | 1% | 3% | 20µM* | 21%
CCOC(OCC)c1nc(N)[nH]c(=O)c1CCCCc1ccccc1 | x | x | 6% | x | x | 6%
CCCCNC(=S)N1CCN(C(c2ccccc2)c2ccccc2)CC1 | -6% | 21µM* | 4% | 4% | -6% | u
COc1ccc(/C=N/n2c(-c3ccccc3)n[nH]c2=S)cc1 | -5% | -12% | 1% | 2% | x | -5%
C=C1C(=O)OC2C=C(CO)C3OC3C3OC3(C)CC(OC(=O)/C(=C/C)COC(C)=O)C12 (configuration not stated) | x | x | 0.82µM* | x | x | 2.1µM*
COc1ccc(-c2noc(CCC(=O)N3CCN(c4cccc(OC)c4)CC3)n2)cc1 | -7% | 26µM* | -28% | 2% | 15% | u
CC(=O)c1c(C)[nH]c(C(=O)OCC(=O)Nc2ccc3c(c2)OCCO3)c1C | -3% | 15µM* | -7% | 2% | -7% | 2%
O=C(Nc1ccc(N2CCN(C(=O)c3ccco3)CC2)c(Cl)c1)c1c(F)c(F)c(F)c(F)c1F | -3% | 18µM* | u | 0% | -17% | u
CCCC(=O)OC1CC(C)N(C(=O)c2ccccc2)c2ccc(C)cc21 (configuration not stated) | 3% | u | 10% | x | -10% | 27%
Cc1cc(N/N=C/c2ccc(O)cc2O)nc(-c2ccccc2O)n1 | -5% | 10µM* | u | 3% | u | u
CCOC(=O)c1c(C)[nH]c(N=Nc2ccc(C)cc2)c1C | 3.2µM* | u | -3% | 1% | u | -3%
Cc1ccc(CCNS(=O)(=O)c2cc3c(cc2Cl)NC(=O)CO3)cc1 | -1% | -17% | 0% | -2% | 6% | 1%
CC(/C=N/NC(=O)c1ccc2nc(C)[nH]c2c1)=C\c1ccccc1 | -6% | -6% | -1% | -2% | 29% | u
CCCNC(=O)c1noc2c1CCc1cc(OC)ccc1-2 | u | u | 1% | 3% | 30% | 5%
CC1CCCCC1NC(=O)c1ccc(NC2=NC3CS(=O)(=O)CC3S2)cc1 (configuration not stated) | 0% | -3% | -14% | 9% | 5% | -1%
Cc1cccc(C2c3[nH]c4ccccc4c3CCN2C(=O)Cc2nc(-c3ccccc3)n[nH]2)n1 (configuration not stated) | -9% | 18µM* | -69% | -1% | -2% | 11%
COc1ccccc1C(=O)Nc1ccc(S(=O)(=O)N2CCc3ccccc32)cc1 | 3% | -15% | u | 4% | 0% | 7%
CCN(CC)S(=O)(=O)c1ccc(C(=O)/C=C/c2ccc(-c3ccc([N+](=O)[O-])cc3)o2)cc1 | -2% | -3% | -7% | -8% | 1% | -3%
